Experimental data from PubChem BioAssay AID1259422 (The Scripps Research Institute Molecular Screening Center, 2018).
About 9,300 (1.5%) of roughly 640,000 compounds were called active. The list comes from a sample in which actives are over-represented; it also holds similar structures and randomly drawn compounds. Unmarked numbers belong to inactive results. Cut-off read from the data, not from the text of the source: active = inhibition above about 32%; inactive = the rest.

assay: TEAD-YAP interaction inhibition, primary screen, TEAD-YAP interaction inhibitor project, luminescence, HEK-TIYL cells (AID 1259422); settings: TEAD-Gal4/YAP UAS-luciferase luminescence, at 9.12 µM, active compounds read high;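 note: 0% = median of test compound wells and 100% = reference inhibitor wells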

Compound	inhibition
COc1ccccc1NC1=C/C(=N/S(=O)(=O)c2ccc(F)cc2)c2ccccc2C1=O	-21.4%
Cc1cc(NC(=O)c2cccs2)ncc1NC(=O)c1ccccc1F	-50.5%
CCCN1CC=C2C(C1)C(c1cccc(C(F)(F)F)c1)C(C#N)=C(N)C2(C#N)C#N (configuration not stated)	-14.9%
CC1(C2CCN(C(=O)c3ccc(N4CCCCC4)cc3)CC2)NC(=O)NC1=O (configuration not stated)	-7.9%
CCOCC(=O)NCc1ccc2c(c1)cc(C)n2C	-6.23%
COc1ccccc1N1CCN(C(=O)c2ccc(Cl)c([N+](=O)[O-])c2)CC1	49% (active)
CN1CCN(S(=O)(=O)c2ccc(Sc3ccc(Br)cc3)c(C(=O)O)c2)CC1	-2.07%
COCCOC(=O)C1=C(C)NC2=C(C(=O)CC(c3ccccc3)C2)C1c1cc(OC)ccc1OC (configuration not stated)	8.28%
CCOc1cc(C2CC(=O)NC(SCC(=O)OCc3ccccc3)=C2C#N)ccc1O (configuration not stated)	-6.79%
Cc1ccc(/C=C2\SC(=S)N(c3cccc(O)c3)C2=O)o1	-1.97%
COc1ccccc1NC(=O)COC(=O)C(C)N1C(=O)C(=O)c2ccccc21 (configuration not stated)	13.1%
Brc1cccc(-c2cnc3ccc(NC4CCOCC4)nn23)c1	29.9%
CCn1cc(CN[C@H]2C[C@H]3C(=O)N[C@@H](Cc4ccc(O)cc4)C(=O)N3C2)c(C)n1	9.24%
O=c1oc2cc(O)ccc2cc1-c1ccc(F)cc1	36% (active)
O=C(N/N=C/c1ccc2c(c1)OCO2)C12CC3CC(CC(C3)C1)C2	-46.5%
COc1ccc(-c2csc(=Nc3ccccc3)n2C)cc1	-28.4%
COc1ccc(-c2nc(Nc3cc(Oc4ccccc4)cc([N+](=O)[O-])c3)c3ccccc3n2)cc1OC	-13.1%
COc1ccc(CN2CCN(Cc3cccnc3)CC2)cc1OCc1ccccc1	8.2%
COc1ccccc1NC(=O)Cn1ccc2ccccc2c1=O	-0.57%
Cc1cc(C)cc(NC(=O)CCCn2c(=S)[nH]c3ccccc3c2=O)c1	34.5% (active)
Cc1cnc(Nc2ccc(N3CCOCC3)cc2)nc1NCc1cccc(C(F)(F)F)c1	67.6% (active)
O=C(Oc1cccc(NC(=O)c2ccccc2Cl)c1)c1ccc(Cl)c(S(=O)(=O)N2CCCCC2)c1	-1.45%
CC(C)n1cnc2c(NCCc3ccc(O)cc3)nc(Nc3cccc(N(C)C)c3)nc21	-1.31%
C=CCNS(=O)(=O)c1cc(C(=O)Nc2ccccc2C(F)(F)F)ccc1F	-7.91%
Cn1c(=O)n(Cc2ccc(F)cc2)c(=O)c2c1nc1oc(C(C)(C)C)cn12	-6.69%

Compound	inhibition
CC(=O)Nc1ccc(-c2nc(-c3ccccc3)c3cc(C)ccc3n2)cc1	7.4%
CN(c1ccc(C(=O)Nc2cc(F)cc(F)c2)cc1[N+](=O)[O-])C1CCCCC1	-5.53%
O=C(Cc1ccccc1)Nc1c(C(=O)N2CCCCCC2)cnn1-c1ccccc1	-25.7%
COc1cc2nc(Nc3cccc(N(C)C)c3)nc(Nc3cc(OC)c(OC)c(OC)c3)c2cc1OC	-1.74%
CCOC(=O)C1=CN(Cc2ccc(F)cc2)C=C(C(=O)OCC)C1c1ccc(Cl)cc1	1.74%
Cc1nc2ccc(Cc3ccc4nc(C)oc(=O)c4c3)cc2c(=O)o1	-1.07%
O=C(NCc1ccc(F)cc1)c1nc2c(nnn2Cc2ccc3c(c2)OCO3)c(=O)[nH]1	-15.6%
C=CCNC(=O)C1CCCN1S(=O)(=O)c1ccc(Cl)cc1 (configuration not stated)	57.2% (active)
C/C(CC(=O)Nc1cccc2ccccc12)=N\NC(=O)c1cccnc1	-13.7%
COc1ccccc1NC(=O)N1CCC2(CC1)OCc1cc(SC)cc(C)c1O2	1.69%
O=C1NC(=Nc2ccc(F)cc2)S/C1=C\c1ccc(O)c(O)c1	51.2% (active)
Cc1ccc2nc(-c3ccncc3)cc(C(=O)Nc3ccc4c(c3)OCCO4)c2c1	43.3% (active)
Nc1ccc(Sc2ccccc2[N+](=O)[O-])cc1	-0.16%
O=C(Cn1c(=O)oc2cc(S(=O)(=O)NC3CCCC3)ccc21)N1CCCCCC1	-0.34%
Ic1ccc2ncnc(NCCc3ccccc3)c2c1	32.8% (active)
Clc1ccc(Cn2ncc3c(NCc4cccnc4)ncnc32)cc1	19.8%
CC(Oc1cccc2cccnc12)C(=O)NNC(=S)NC(=O)c1cc2ccccc2oc1=O (configuration not stated)	3.86%
Cc1cc(C(=O)Nc2ccccc2C(F)(F)F)ccc1[N+](=O)[O-]	-8.76%
Cc1ccc(C2SCC(=O)N2c2ccccc2)cc1 (configuration not stated)	-20.1%
COc1ccc(-c2cc(C(F)(F)F)n3nc(C(=O)NCc4ccccc4Cl)cc3n2)cc1	-8.37%
COc1cc(C(=O)Nc2ccc(Nc3nc(C)cc(N4CCCC4)n3)cc2)cc(OC)c1OC	35.6% (active)
COc1cc(C(=O)Nc2ccc(C(C)=O)cc2)c2ccccc2n1	47.1% (active)
Cc1nnc(NC(=O)CSc2nc(C(C)C)ccc2C#N)s1	62.8% (active)
Cc1sc2nc3n(c(=O)c2c1-c1cccs1)CCC3	-2.17%
CCCCSc1nc2sc3c(c2c(=O)n1-c1ccc(OC)cc1)CCCC3	-1.35%

Compound	inhibition
COc1ccccc1-c1cc(C(F)(F)F)nc(S(=O)(=O)CCCC(=O)Nc2sc(C(N)=O)c(C)c2C(=O)OC(C)C)n1	-2.08%
CCOc1ccc(-n2cc(-c3ccccc3)c3c(N4CCCC(C)C4)ncnc32)cc1 (configuration not stated)	-7.09%
C/C(CC(C)C)=N\NC(=O)c1nnn(-c2nonc2N)c1-c1ccccc1	-8.99%
C/C(CC(=O)NC1CCCCC1)=N\NC(=O)c1ccncc1	2.69%
Cc1ncn(-c2ccc(Nc3nccc(N4CCc5[nH]ncc5C4)n3)cc2)n1	49.9% (active)
COc1ccc(/C=C(/NC(=O)c2ccco2)C(=O)Nc2cccc(O)c2)cc1	0.64%
COc1ccc(Cl)cc1S(=O)(=O)N1CCN(CC(=O)Nc2ccc(C(N)=O)cc2)CC1	3.37%
COc1ccc(NC(=O)CS(=O)CC(=O)Nc2ccccc2-c2ccccc2)cc1 (configuration not stated)	-6.02%
N#Cc1c(-n2ncnc2-c2ccc3c(c2)OCO3)sc2c1CCCC2	-2.41%
COc1ccc(-c2nc3sc(-c4ccc(OC)cc4)nc3s2)cc1	-1.58%
Cc1cc(C)nc(/N=C(/NC(=O)c2ccc(F)cc2)Nc2ccc(F)cc2F)n1	2.84%
CC(=O)Nc1ccc(NC(=O)CCCc2nc(-c3ccc(C(C)(C)C)cc3)no2)cc1	68.3% (active)
C/C(=N\NC(=O)c1ccc(CSc2nc(C)cc(C)n2)cc1)c1ccccc1O	10.2%
Oc1ccc(Cl)cc1C1=Nc2ccccc2N=C(c2cccc(F)c2)C1	-24.4%
CCC(C)NC(=O)Nc1cccc(Cl)c1C (configuration not stated)	-4.8%
COc1ccccc1C1C2=C(COC2=O)Nc2c1c(=O)n(C)c(=O)n2C (configuration not stated)	6.62%
CC(=O)Nc1ccc2nc(NC(=O)c3ccc(S(=O)(=O)N4CCCCC4)cc3)sc2c1	1.92%
Cn1cc(S(=O)(=O)O)cc1-c1nc2ccccc2n1C	9.5%
CCNc1nc(NCCCN2CCCC2=O)c2ncn(-c3ccccc3)c2n1	4.42%
COc1cccc(/C=N/NC(=O)C(C)Nc2ccc(Br)cc2)c1O (configuration not stated)	23.5%
CC(=O)Nc1ccc(C(=O)N2CCN(c3cccc(Cl)c3)CC2)cc1	-15.7%
Cc1ccc2nc(-c3ccc(NC(=O)CSc4n[nH]c(N)n4)cc3)sc2c1	48.5% (active)
c1cc(-c2ocnc2-c2ncco2)cc(Nc2ccc(N3CCOCC3)cc2)n1	38.6% (active)
COC(=O)C(NNc1ccccc1C)(NC(=O)c1ccc(Cl)cc1)C(F)(F)F (configuration not stated)	-4.69%
CCn1c(=O)cc(SCC(=O)Nc2nc(C)cs2)c2ccccc21	-2.9%

Compound	inhibition
CC(=O)N(C1=C(N2CCN(C)CC2)C(=O)c2ccccc2C1=O)c1cc(C)cc(C)c1	53.9% (active)
O=C(Nc1ccc(S(=O)(=O)Nc2nccs2)cc1)c1cc(Cl)cc(Cl)c1	1.26%
CCOC(=O)c1ccc2c(c1)C(=O)N(c1ccc3ccccc3c1)C2=O	-2.85%
CCOC(=O)C1(Cc2cccc(F)c2)CCN(CCO)CC1	2.96%
Cc1ccc2c(c1)-c1c(cnn1CC(=O)NCCCN1CCCCCC1)CO2	4.66%
O=C(Nc1ccc(Br)cc1)c1cc2ccccc2c(=O)o1	-8.82%
NS(=O)(=O)c1ccc(C(=O)OCc2cccc(Cl)c2Cl)cc1	8.02%
COc1ccccc1CN1CCC2(CCC(CNC(=O)C(C)C)O2)CC1 (configuration not stated)	-13.5%
CCCNC(=O)CCCc1nc(-c2ccc(Cl)cc2)no1	25.2%
O=C(c1cc(-c2ccc(Cl)cc2)nc2ccccc12)N1CCN(c2ccc([N+](=O)[O-])cc2)CC1	3.06%
Cc1ccc(-n2ncc3c(NCc4ccco4)ncnc32)cc1	-76.8%
O=C(NCCc1ccccc1)c1csc(Nc2ccccc2)n1	-24.6%
Cc1nc(C)n(-c2ccc(Nc3ncc4ccc(-c5cnn(C)c5)cc4n3)cc2)n1	84.9% (active)
CC(C(=O)O)c1ccc(NC(=O)OC(C)(C)C)cc1 (configuration not stated)	32.1% (active)
COc1ccccc1NC(=O)Cn1cnc2sc(C(=O)Nc3ccc(F)cc3Cl)c(C)c2c1=O	10.1%
c1cc(Nc2nc(Nc3ccc(N4CCOCC4)cc3)c3ncn(-c4ccsc4)c3n2)ccn1	-4.11%
Cc1cnc(Nc2ccc(N3CCOCC3)cc2)nc1Nc1ccccc1-c1ncn[nH]1	68.8% (active)
COc1cc(/C=C2/SC(=S)N(CC(=O)O)C2=O)cc2c1OCO2	2.97%
CN(C(=S)Nc1ccc(Cl)cc1)c1c(N)n(Cc2ccccc2)c(=O)[nH]c1=O	-0.81%
c1nc(Nc2ccc(N3CCOCC3)cc2)cc(N2CCOCC2)n1	2.49%
COc1ccc(-c2nc3ncnc(NCCN4CCOCC4)c3[nH]2)cc1	-0.6%
CCOc1ccc2cc(C#N)c(SCC(=O)NCc3ccc(OC)cc3)nc2c1	3.49%
